Test results: PubChem BioAssay AID1009 (NMMLSC, 2008)
About 200 (0.11%) of roughly 190,000 compounds were called active. Rule as the data show it: active = inhibition above about 40%. The list comes from a sample in which actives are over-represented; it also holds similar structures and randomly drawn compounds.

Target: Induced myeloid leukemia cell differentiation protein Mcl-1 (Homo sapiens) (UniProt Q07820)
Assay: Mcl-1/Bim interaction disruptors – biochemical, bead-based flow cytometry, multiplex, primary screen (AID 1009);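 also: 0% = no compound tracer wells and 100% = peptide blocker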
Settings: Bim peptide-Mcl-1 binding, at 10 µM, hits give high values

Induced myeloid leukemia cell differentiation protein Mcl-1 (Homo sapiens), sequence (Q07820 whole entry, looked up): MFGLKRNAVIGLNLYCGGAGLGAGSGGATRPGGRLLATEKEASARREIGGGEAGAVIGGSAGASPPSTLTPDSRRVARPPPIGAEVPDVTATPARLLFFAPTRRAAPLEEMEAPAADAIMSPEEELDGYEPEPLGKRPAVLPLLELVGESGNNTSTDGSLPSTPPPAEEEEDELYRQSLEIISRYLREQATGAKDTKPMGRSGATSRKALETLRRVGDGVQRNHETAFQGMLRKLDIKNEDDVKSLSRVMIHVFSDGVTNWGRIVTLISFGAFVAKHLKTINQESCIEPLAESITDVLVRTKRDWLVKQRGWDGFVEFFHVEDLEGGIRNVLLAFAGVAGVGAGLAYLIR

inhibition, inactive:
CCC(=O)N1c2ccccc2NC2=C(C(=O)CCC2)C1c1ccco1 (stereo not given) 0%
COCCCNC(=S)N1CCCC(c2nc3cc(C)c(C)cc3[nH]2)C1 (stereo not given) 6%
CCc1nn(CCCN2CCN(c3cccc(Cl)c3)CC2)c(=O)n1CCOc1ccccc1 0%
Cc1ccc(OCC(=O)NNC(=S)NCc2ccccc2)cc1 0%
Cc1ccc(C(=O)NC(=S)Nc2ccc3[nH]c(=O)[nH]c3c2)cc1C -2%
CCOC(=O)c1sc2nc(C)nc(Nc3ccc(OC)c(OC)c3)c2c1C 3%
Cc1ccc(NN=Nc2nc3c([nH]2)c(=O)n(C)c(=O)n3C)cc1 -7%
Cc1cc(C)n2nc(SCC(=O)NC(=O)NCc3ccco3)nc2n1 0%
CCOC(=O)N1CCC(NC(=O)COc2cc(=O)n(C)c3ccccc23)CC1 -1%
C=CCC(CC=C)(C(N)=O)c1ccccc1 3%
CCOC(=O)Cc1ncccc1C(=O)Nc1ccc(OC(F)(F)F)cc1 -7%
Cc1ccc(C(=O)O)cc1NC(=O)c1ccc(Cn2nc(C)c(Cl)c2C)o1 1%
O=c1[nH]c(CN2CCOCC2)nc2scc(-c3ccccc3)c12 0%
CCc1cc(C(=O)OC)c(NC(=O)CC2Sc3ccc(C(F)(F)F)cc3NC2=O)s1 (stereo not given) -1%
O=S(=O)(c1ccc(F)cc1)N1CCN(C(=S)NCc2ccco2)CC1 -6%
COc1cccc(NC(=O)C(Sc2nc3ccccc3c(=O)n2CC(C)C)c2ccccc2)c1 (stereo not given) -1%
CC1CCC(C(C)C)C(=O)/C1=C\c1ccc(NC(=O)CCC(=O)O)cc1 (stereo not given) 0%
Cc1ccc(-c2ccc(/C=C(\C#N)C(N)=S)o2)c([N+](=O)[O-])c1 0%
CC(NC(=O)CC1SC(N)=NC1=O)c1ccccc1 (stereo not given) -7%
COC(=O)c1ccc(NC(=O)CSc2nncc3ccc(OC)c(OC)c23)cc1 1%
Cc1ccc(C(=O)COC(=O)c2cccc(N3C(=O)c4c(C)nc5ccccc5c4C3=O)c2)cc1C -5%
Cc1ccc(S(=O)(=O)/N=C(\N)c2ccc(F)cc2)cc1 0%
O=C(COc1nc2ccccc2nc1N1CCOCC1)NCC(F)(F)F -3%
Cn1c(-c2sccc2OCc2cccc(C(F)(F)F)c2)n[nH]c1=S -4%
COc1ccc(-c2ccc(CNCCCN3CCOCC3)o2)cc1Cl 2%
CCOC(=O)c1c(-c2cccc(N)c2)cn2ccccc12 0%
O=C(NC(=S)NC1CCSC1=O)c1ccccc1F (stereo not given) 0%
Cc1ccc(S(=O)(=O)Cc2cc(-c3ccc(Cl)cc3)no2)cc1 0%
CCc1c(SCCC(=O)O)nc2ccccc2c1C -1%
N#Cc1ccc(-c2nc3cc(C#N)c(C#N)cc3nc2-c2ccccc2)cc1C#N 1%
CC1(C)CC(=O)C(C2c3ccccc3S(=O)(=O)c3ccccc32)C(=O)C1 -1%
Cc1nc(N2CCC(C)CC2)c2c(C)c(C(=O)Nc3cc(F)ccc3C)sc2n1 -1%
COc1ccccc1CNS(=O)(=O)c1ccc(C)cc1 -2%
NC(=O)c1ccc(N2CCOCC2)nc1 1%
CCOC(=O)c1ccc(NNC(C)=O)c([N+](=O)[O-])c1 -1%
S=c1[nH]cc(-c2ccc(Cl)cc2)n1-c1ccccc1 3%
Cc1nc2cc(NCc3cccs3)ccc2n1C -1%
CN(C)C(=O)c1cccn(Cc2cccc(C(F)(F)F)c2)c1=O 0%
Cn1cc(Cl)c(C(=O)NNC(=S)Nc2cccc(Cl)c2)n1 -1%
CN(C)c1ccc(/C=N\S(=O)(=O)c2ccccc2)cc1 -6%
O=C1CCC/C(=N\NC(=O)NC2CCCCC2)C1 1%
Cc1c(CCOC(=O)c2cc([N+](=O)[O-])ccc2Cl)sc[n+]1CCCCS(=O)(=O)[O-] -1%
CCN(CC)C(=O)C(=O)c1cn(CC(=O)NCc2ccc3c(c2)OCO3)c2ccccc12 0%
C#CCOCCOCCOCCNc1nc(N2CCN(C(=O)[C@H](CCC(=O)O)n3cc(C(N)CO)nn3)CC2)nc(N2CCN(C(=O)[C@H](Cc3ccc(O)cc3)n3cc(C(N)[C@H](C)CC)nn3)CC2)n1 (stereo not given in full) 0%
CCCOc1ccc(Cn2ccnc2)cc1[N+](=O)[O-] -1%
